Experimental findings from PubChem BioAssay (EPA / NIEHS) are described below.

The structures appear in SMILES notation. The source holds several records for some structures; these can differ, active in one and inactive in another. Activity calls are given as the source filed them. The calls were made as follows: active = hit-call score of the fitted dose curve at least 0.9, where 1 is the maximum; inactive = score below 0.9.

A short description of the assay: BSK_BT_Bcell_Proliferation: Viability Assessment in the BioMAP Diversity Plus: BT Assay for B cell Proliferation (AID 2284227). The following applies: primary human B cells with PBMC. On the procedure:
BSK_BT is a cell-based, multiplexed-readout assay that uses B cell and peripheral blood mononuclear cells, a human vascular primary cell co-culture, with measurements taken at 24 hours after chemical dosing in a microplate: 96-well plate.BSK_BT_Bcell_Proliferation is an assay component measured in the BSK_BT assay. It measures protein content, a form of viability reporter, as detected with absorbance signals by Sulforhodamine staining technology.Data from the assay component BSK_BT_Bcell_Proliferation was analyzed at the endpoint, BSK_BT_Bcell_Proliferation, in the positive analysis fitting direction relative to DMSO as the negative control and baseline of activity. Using a type of viability reporter, gain or loss-of-signal activity can be used to understand cellular changes in viability. To generalize the intended target to other relatable targets, this assay endpoint is annotated to the 'cell cycle' intended target family, where the subfamily is 'proliferation'.
The levels of cell surface (or secreted, indicated by the prefix "s") biomarker endpoints were measured by ELISA. Overt cytotoxicity to cells in confluent adherent cultures (all systems other than the BT system) was assessed by measuring total protein levels using sulforhodamine B (SRB) staining in parallel cultures at the time of biomarker measurements, indicated as SRB endpoints. For proliferation assays for adherent cell types, individual cell types are cultured at sub-confluence and relative cell numbers quantified by SRB staining at time points optimized for each system (48 h: 3C and CASM3C systems; 72 h: BT and HDF3CGF systems; 96 h: SAg system). SRB was performed by staining cells with 0.1% SRB after fixation with 10% TCA and reading wells at 560 nm.Viability and proliferation of PBMC (T cells) was quantified by Alamar Blue reduction for the SAg and BT systems. For PBMC viability (referred to as PBMC Cytotoxicity within the assay endpoint names), cells were plated (75,000/well in a 96-well plate) and then chemical samples added for 1 h before addition of activators, SEB and TSST-1 (20 ng/mL final concentration each). Cells were incubated for 90 h. Then, Alamar Blue (20 uL/well) (Invitrogen, Cat DAL1100) was added for 6 h, and the plates were read with a fluorescence microplate reader at 546/580 nm (excitation/emission). For PBMC proliferation, cells were plated and activated as above but incubated for only 16 h prior to addition of Alamar Blue. Plates were read after 6 h.
As to `OCCC(F)(F)C(F)(F)C(F)(F)C(F)(F)F`, the result was inactive.
On to `OCc1c[nH]c2ccccc12`, for which the AC50 was 3.97 µM (active).
On to `NCC(F)(F)C(F)(F)C(F)(F)C(F)(F)F`, for which the result was inactive.
On to `S=P(N1CC1)(N1CC1)N1CC1`, for which the AC50 is 8.1 µM (active).
Consider `C[Si](C)(C)C(F)(F)C(F)(F)C(F)(F)F`, for which the result was inactive.
As for `FC(F)(F)COC(OCC(F)(F)F)OCC(F)(F)F`, the outcome was inactive.
Still for that read-out and setting: the entry for `FC(F)(F)C(F)(F)C(F)(F)C(F)(F)C(F)(F)C(F)(F)I` is “inactive”; for `FC(F)C(F)(F)COCC1CO1` (centres undefined) it is “inactive”.
With `O=S(=O)(O)CCC(F)(F)C(F)(F)C(F)(F)C(F)(F)C(F)(F)C(F)(F)F`, the result was inactive and the AC50 was 30 µM (active).
`FC(F)=C(F)C(F)(F)C(F)(F)C(F)(F)C(F)(F)C(F)(F)C(F)(F)F`: the result was inactive.
Turning to `O=C(Cl)C(F)(F)C(F)(F)C(F)(F)C(=O)Cl`, the result was inactive.
For the compound `Cc1cccc(O)c1C`, the outcome was inactive.
Regarding `OC(O)(C(F)C(O)(O)C(F)(F)F)C(F)(F)F`, the AC50 was 30 µM (active).

Usually AC50 stands for the concentration giving half of the maximal activity seen.
